Source: the supplement of paper PMC6992640
± gives the standard deviation of the averaged measurements.

Legend:
Test in all cases: cell viability (% of vehicle); higher = less cytotoxic
Details in all cases: 10 µM; 72 h
HCI01 = tested on: HCI01 (cells of a triple-negative basal-like breast cancer xenograft)
HCI03 = tested on: HCI03 (cells of an ER-positive luminal breast cancer xenograft)
HCI09 = tested on: HCI09 (cells of a triple-negative luminal androgen receptor type breast cancer xenograft)
HCI11 = tested on: HCI11 (cells of an ER-positive luminal breast cancer xenograft)
HCI13 = tested on: HCI13 (cells of an ER-positive luminal breast cancer xenograft)
HCI16 = tested on: HCI16 (cells of a triple-negative basal-like breast cancer xenograft)
UCD52 = tested on: UCD52 (cells of a triple-negative basal-like breast cancer xenograft)
WHIM2 = tested on: WHIM2 (cells of a triple-negative basal-like breast cancer xenograft)
WHIM30 = tested on: WHIM30 (cells of a triple-negative basal-like breast cancer xenograft)
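Note: PDX cells carrying CMV promoter-driven luciferase, viability read as total photon flux per second by IVIS imaging following D-luciferin, vehicle control 0.1% DMSO.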

| Structure (SMILES) | cell viability (HCI01) | cell viability (HCI03) | cell viability (HCI09) | cell viability (HCI11) | cell viability (HCI13) | cell viability (HCI16) | cell viability (UCD52) | cell viability (WHIM2) | cell viability (WHIM30) |
| --- | --- | --- | --- | --- | --- | --- | --- | --- | --- |
| [O-][n+]1cccc(CO)c1 [Mepiroxol] | 117 ± 13 | 119 | 105.2 ± 0.98 | 103 | 99.24 ± 0.22 | 97 | 90.9 ± 8.7 | 95.7 ± 9.9 | 139 ± 26 |
| Nc1nc(=O)c2nc(CNc3ccc(C(=O)NC(CCC(=O)O)C(=O)O)cc3)cnc2[nH]1 (stereo unspecified) [Folic acid] | 103 ± 21 | 118 | 97.5 ± 12 | 85.3 | 101 ± 2.8 | 117 | 92.4 ± 23 | 96.1 ± 4.2 | 101 ± 8.4 |
| OCC1OC(c2ccc(Cl)c(Cc3ccc(OC4CCOC4)cc3)c2)C(O)C(O)C1O (stereo unspecified) | 94.9 ± 15 | 132 | 90.7 ± 14 | 84.1 | 87.5 ± 14 | 113 | 94 ± 1.7 | 112 ± 7 | 114 ± 9.9 |
| CC12CCC(O)CC1=CCC1C2CCC2(C)C(n3cnc4ccccc43)=CCC12 (stereo unspecified) | 119 ± 15 | 58.2 | 54.3 ± 41 | 76.2 | 103 ± 7.5 | 96.3 | 83.2 ± 4.1 | 118 ± 18 | 93.6 ± 13 |
| C[C@H](C(=O)O)c1ccc(-c2ccccc2)c(F)c1 [(S)-Flurbiprofen] | 109 ± 15 | 138 | 98.3 ± 21 | 78.6 | 98.7 ± 1.3 | 107 | 103 ± 2.4 | 103 ± 13 | 106 ± 5.7 |
| CCCc1nn(C)c2c(=O)nc(-c3cc(S(=O)(=O)N4CCN(C)CC4)ccc3OCC)[nH]c12.O=C(O)CC(O)(CC(=O)O)C(=O)O [Sildenafil Citrate] | 116 ± 2.8 | 144 | 96 ± 15 | 118 | 130 ± 23 | 94.4 | 88.2 ± 4 | 83.8 ± 4.8 | 53.9 ± 10 |
| COc1cnc(NS(=O)(=O)c2ccc(N)cc2)nc1 [Sulfameter] | 97.7 ± 24 | 142 | 86.1 ± 1.6 | 83 | 93.22 ± 0.58 | 113 | 80.9 ± 21 | 92.2 ± 18 | 95.13 ± 0.27 |
| Cc1cncc(CN2CCC(=C3c4ccc(Cl)cc4CCc4cccnc43)CC2)c1.O=C(O)C=CC(=O)O [Rupatadine Fumarate] | 89.8 ± 4.1 | 87.7 | 42 ± 3 | 70.2 | 58.2 ± 9.9 | 109 | 63.1 ± 3.4 | 78 ± 7.6 | 81.2 ± 3.8 |
| CN(C)C(=O)c1cc2cnc(Nc3ccc(N4CCNCC4)cn3)nc2n1C1CCCC1 | 109 ± 4.3 | 135 | 114 ± 30 | 138 | 126 ± 13 | 91.7 | 148 ± 8.1 | 108 ± 13 | 130 ± 9.5 |
| CCn1cc(C(=O)O)c(=O)c2cc(F)c(N3CCN(C)CC3)cc21.CS(=O)(=O)O [Pefloxacin Mesylate] | 92.2 ± 33 | 137 | 105.3 ± 0.55 | 103 | 160 ± 5.2 | 153 | 113 ± 2.6 | 80.5 ± 16 | 144 ± 11 |
| Clc1ccc(C(c2ccccc2Cl)C(Cl)Cl)cc1 (stereo unspecified) [Mitotane (Lsodren)] | 127 ± 3.6 | 112 | 148 ± 59 | 107 | 91.2 ± 3.4 | 121 | 97.871 ± 0.035 | 96.3 ± 24 | 142 ± 11 |
| CCC(C)n1ncn(-c2ccc(N3CCN(c4ccc(OCC5COC(Cn6cncn6)(c6ccc(Cl)cc6Cl)O5)cc4)CC3)cc2)c1=O (stereo unspecified) [Itraconazole] | 93.5 ± 38 | 81.2 | 56.7 ± 1.2 | 78.5 | 84.3 ± 4.1 | 129 | 68.6 ± 12 | 131 ± 17 | 94.7 ± 1.1 |
| CC(CCC(=O)O)C1CCC2C3CCC4CC(O)CCC4(C)C3CC(O)C12C (stereo unspecified) [Deoxycholic acid] | 119 ± 25 | 143 | 107 ± 23 | 103 | 107.1 ± 0.2 | 87.1 | 112 ± 3.8 | 104 ± 19 | 91.5 ± 0.73 |
| CCCNC1CCc2nc(N)sc2C1.Cl.Cl.O (stereo unspecified) [Pramipexole 2HCl Monohydrate] | 126 ± 3.4 | 131 | 107.2 ± 0.44 | 110 | 97.4 ± 1.9 | 138 | 103 ± 16 | 94.3 ± 11 | 103 ± 4.9 |
| C=CC[C@@H]1/C=C(\C)C[C@H](C)C[C@H](OC)[C@H]2O[C@@](O)(C(=O)C(=O)N3CCCC[C@H]3C(=O)O[C@H](/C(C)=C/[C@@H]3CC[C@@H](O)[C@H](OC)C3)[C@H](C)[C@@H](O)CC1=O)[C@H](C)C[C@@H]2OC [Tacrolimus (FK506)] | 55.9 ± 45 | 112 | 50.6 ± 16 | 85.4 | 99.2 ± 6.4 | 92 | 83.4 ± 4.2 | 85.9 ± 20 | 166 ± 19 |
| Cc1c(N(C)C)c(=O)n(-c2ccccc2)n1C [Amidopyrine] | 99.1 ± 16 | 118 | 94.5 ± 19 | 93.2 | 76.33 ± 0.62 | 97.5 | 97.8 ± 7.1 | 117 ± 37 | 122 ± 8.5 |
| CC(=O)OC1(C(C)=O)CCC2C3CC(C)C4=CC(=O)CCC4(C)C3CCC21C (stereo unspecified) [Medroxyprogesterone acetate] | 122 ± 12 | 114 | 98.5 ± 53 | 78.4 | 152 ± 16 | 177 | 95 ± 3.6 | 87.8 ± 5.8 | 184 ± 9.5 |
| C1CNCCN1.C[C@@]12CC[C@H]3c4ccc(OS(=O)(=O)O)cc4CC[C@H]3[C@H]1CCC2=O [Estropipate] | 89.8 ± 7.5 | 173 | 81.6 ± 11 | 95.3 | 159 ± 20 | 104 | 104.03 ± 0.037 | 91.3 ± 27 | 98.27 ± 0.36 |
| CC(C(=O)O)c1ccc2c(c1)[nH]c1ccc(Cl)cc12 (stereo unspecified) [Carprofen] | 175 ± 51 | 107 | 112 ± 6 | 95.3 | 102.2 ± 0.8 | 138 | 113 ± 3.4 | 152 ± 30 | 117.4 ± 0.51 |
| N.N.[Cl][Pt+2][Cl] [Cisplatin] | 114 ± 0.99 | 124 | 64 ± 66 | 119 | 66.6 ± 27 | 117 | 99.9 ± 11 | 117 ± 18 | 133 ± 14 |

| Structure (SMILES) | cell viability (HCI01) | cell viability (HCI03) | cell viability (HCI09) | cell viability (HCI11) | cell viability (HCI13) | cell viability (HCI16) | cell viability (UCD52) | cell viability (WHIM2) | cell viability (WHIM30) |
| --- | --- | --- | --- | --- | --- | --- | --- | --- | --- |
| CC(C)NCC(O)COc1ccc(COCCOC(C)C)cc1.O=C(O)C=CC(=O)O (stereo unspecified) [Bisoprolol fumarate] | 129.4 ± 0.93 | 129 | 102 ± 30 | 113 | 93.1 ± 1.1 | 96.1 | 86.1 ± 8.9 | 93.9 ± 16 | 120 ± 2.5 |
| O=c1cc(O)c(Cl)c[nH]1 [Gimeracil] | 96.4 ± 1.7 | 131 | 94 ± 19 | 112 | 123 ± 14 | 91 | 87.8 ± 3.9 | 102 ± 15 | 101 ± 17 |
| CCCCNc1cc(C(=O)O)cc(S(N)(=O)=O)c1Oc1ccccc1 [Bumetanide] | 109 ± 9.6 | 95.9 | 109 ± 8.9 | 92 | 89.5 ± 4 | 108 | 99 ± 1.3 | 78.6 ± 14 | 133 ± 26 |
| Cc1ncc([N+](=O)[O-])n1CC(C)O (stereo unspecified) [Secnidazole] | 57.6 ± 32 | 133 | 82.6 ± 1.1 | 89.3 | 103 ± 11 | 114 | 79.3 ± 1.8 | 92.4 ± 20 | 149 ± 20 |
| Cc1ncc(CO)c(CO)c1O.Cl [Pyridoxine HCl] | 89.2 ± 31 | 121 | 90.1 ± 4.5 | 91.9 | 117 ± 18 | 107 | 99.9 ± 5.3 | 86.6 ± 2.4 | 100 ± 3.4 |
| CCCC(=O)Nc1ccc(OCC(O)CNC(C)C)c(C(C)=O)c1.Cl (stereo unspecified) [Acebutolol HCl] | 125 ± 5.8 | 123 | 102 ± 22 | 106 | 76.3 ± 3.2 | 156 | 97.1 ± 7 | 98.7 ± 8.9 | 131.6 ± 0.063 |
| O=C(O)c1cc(=O)[nH]c(=O)[nH]1 [Orotic acid] | 90.2 ± 12 | 100 | 88.5 ± 22 | 93.2 | 85.7 ± 3.8 | 120 | 93.6 ± 9.7 | 102.1 ± 0.24 | 76.6 ± 5.3 |
| N#CC1CC2CC2N1C(=O)C(N)C12CC3CC(CC(O)(C3)C1)C2 (stereo unspecified) [Saxagliptin] | 95 ± 7.6 | 145 | 82.1 ± 5.7 | 89.2 | 85.7 ± 7 | 93.8 | 97.4 ± 5.6 | 123 ± 7.2 | 98 ± 2.8 |
| Cc1ccccc1C(=O)Nc1ccc(C(=O)N2CCCC(O)c3cc(Cl)ccc32)c(C)c1 (stereo unspecified) [Tolvaptan] | 97.7 ± 38 | 138 | 80.4 ± 7.1 | 85.9 | 101 ± 5 | 159 | 89 ± 4.9 | 92.5 ± 19 | 157 ± 8.1 |
| CC(=O)OC1(C(C)=O)CCC2C3CCC4=CC(=O)CCC4=C3C(c3ccc(N(C)C)cc3)CC21C (stereo unspecified) [Ulipristal acetate] | 97.9 ± 26 | 116 | 82.5 ± 9 | 78.9 | 92.8 ± 17 | 117 | 93.4 ± 5.8 | 105 ± 2.1 | 111 ± 18 |
| CC(C)C1CCC(C(=O)NC(Cc2ccccc2)C(=O)O)CC1 (stereo unspecified) [Nateglinide] | 84.1 ± 62 | 131 | 76.3 ± 6.6 | 87.4 | 112 ± 18 | 110 | 94 ± 4.4 | 117 ± 19 | 122 ± 17 |
| C=CC[N+]1(C2CC3C4CCC5CC(O)C(N6CCOCC6)CC5(C)C4CCC3(C)C2OC(C)=O)CCCC1.[Br-] (stereo unspecified) [Rocuronium Bromide] | 100 ± 8.3 | 133 | 103 ± 3.9 | 102 | 115 ± 7.2 | 80.4 | 118 ± 8 | 99.8 ± 22 | 119 ± 7.7 |
| CN1C[C@@H]2c3ccccc3Oc3ccc(Cl)cc3[C@H]2C1.O=C(O)/C=C/C(=O)O [Asenapine] | 91.9 ± 7 | 93 | 68.9 ± 5.4 | 93.7 | 72.7 ± 4.8 | 121 | 71 ± 5.6 | 79.5 ± 14 | 114 ± 25 |
| CCCNC(C)C(=O)Nc1c(C)csc1C(=O)OC.Cl (stereo unspecified) [Articaine HCl] | 104 ± 4.9 | 115 | 116 ± 7 | 96.9 | 79.6 ± 10 | 133 | 94.3 ± 5.7 | 104 ± 18 | 129 ± 5.7 |
| CO[C@H]1O[C@@H]2OC3(C)CC[C@H]4[C@H](C)CC[C@@H]([C@H]1C)[C@@]24OO3 [Artemether] | 116 ± 31 | 121 | 94.4 ± 26 | 102 | 95.8 ± 0.62 | 106 | 97.88 ± 0.13 | 97.7 ± 8.3 | 75.18 ± 0.081 |
| COC(=O)C1=COC(O)C2C(CO)=CCC12 (stereo unspecified) [Genipin] | 168 ± 20 | 138 | 95.3 ± 6 | 98.6 | 119 ± 2.7 | 198 | 110 ± 5.3 | 124 ± 11 | 155 ± 9.6 |
| FC(F)(F)c1ccc(C=Cc2nc(COc3ccc(CCCCn4ccnn4)cc3)co2)cc1 [Mubritinib (TAK 165)] | 111 ± 4 | 89.9 | 26.1 ± 3.1 | 62.2 | 65.54 ± 0.49 | 124 | 56.43 ± 0.074 | 120 ± 31 | 63.1 ± 6.1 |
| CCOC(=O)C1=CC(OC(CC)CC)C(NC(C)=O)C(N)C1 (stereo unspecified) [Oseltamivir] | 111 ± 11 | 124 | 96.2 ± 20 | 97.4 | 99.2 ± 7.4 | 91 | 96.03 ± 0.49 | 91.98 ± 0.9 | 126 ± 6.9 |
| CO[C@H]1/C=C/O[C@@]2(C)Oc3c(C)c(O)c4c(O)c(c5c(nc6cc(C)ccn65)c4c3C2=O)NC(=O)/C(C)=C\C=C\[C@H](C)[C@H](O)[C@@H](C)[C@H](O)[C@@H](C)[C@H](OC(C)=O)[C@@H]1C [Rifaximin (Xifaxan)] | 121 ± 13 | 115 | 114 ± 43 | 98.8 | 98.8 ± 33 | 97.6 | 91.9 ± 7.9 | 68.6 ± 13 | 128 ± 12 |
